Compound activity as filed in PubChem.
VDR inh: vitamin D3 receptor (human) inhibition; P11473; VDR-SRC2-3 peptide fluorescence polarization, 2 h; Potency, µM, for inactives: max response, negative = inhibition, hits mostly inhibitors; 400,000 tested, 0.93% active; AID 504847
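Fluorescence polarization assay of small-molecule disruption of VDR binding to coregulator peptide SRC2-3. Compounds and controls pin-transferred, then read after 2 h incubation at ambient room temperature.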
ALOX12 inh: ALOX12 (human) lipoxygenase inhibition; purified 12hLO, xylenol orange hydroperoxide absorbance; Potency, µM (titrated, usually from 108 µM), for the others: top-dose activity change, negative = inhibition, most hits filed as inhibitors; 580,000 tested, 1.1% active; AID 1671190; P18054
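Purified human 12hLO at 150 nM in 25 mM Hepes, 0.01% Triton X-100, pH 7.0, preincubated 15 min at room temperature with compound. Reaction started with 40 uM arachidonic acid, 30 min at room temperature. Hydroperoxide measured by Fe-xylenol orange, 573/405 nm absorbance ratio.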
PLK1 PBD inh: inhibitors of human PLK1 polo-box domain binding. Potency, µM, for inactives: max response, negative = inhibition, hits mostly inhibitors. AID 720504. Plk1 PBD binding of FITC phosphopeptide, fluorescence polarization. 360,000 tested, 2.8% active; note: series mostly up to about 57 µM; nearly all actives have a fitted effect of over 65% in size
Target sequence (P53350 whole entry, looked up, the tested form may be a part): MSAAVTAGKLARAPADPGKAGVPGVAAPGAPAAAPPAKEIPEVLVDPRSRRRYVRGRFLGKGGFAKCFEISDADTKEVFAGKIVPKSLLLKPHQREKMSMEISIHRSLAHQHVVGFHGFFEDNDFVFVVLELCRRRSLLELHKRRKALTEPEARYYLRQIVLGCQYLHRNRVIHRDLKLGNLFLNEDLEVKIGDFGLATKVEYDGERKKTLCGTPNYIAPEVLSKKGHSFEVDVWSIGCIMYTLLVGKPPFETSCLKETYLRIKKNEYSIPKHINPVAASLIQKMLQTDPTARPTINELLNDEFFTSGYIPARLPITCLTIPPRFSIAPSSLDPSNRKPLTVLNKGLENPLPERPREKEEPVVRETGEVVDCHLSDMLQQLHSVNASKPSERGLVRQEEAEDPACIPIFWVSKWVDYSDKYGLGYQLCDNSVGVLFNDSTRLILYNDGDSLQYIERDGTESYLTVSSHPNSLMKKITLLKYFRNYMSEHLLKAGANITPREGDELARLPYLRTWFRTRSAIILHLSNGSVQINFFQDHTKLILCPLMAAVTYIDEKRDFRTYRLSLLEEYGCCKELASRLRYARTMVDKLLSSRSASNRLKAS
Sfp inh: inhibitors of Bacillus subtilis Sfp phosphopantetheinyl transferase; Q9F4F7; Biochemical Sfp PPTase activity, qHTS; 310,000 tested, 3.5% active; Potency, µM, without a hit: largest response in the series, negative = inhibition, usual class: inhibitors;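 note: the enzyme is Sfp with the accession as filed and its product quenches rhodamine fluorescence; 0% = enzyme reaction without inhibitor and -100% = no enzyme wells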
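Step 1, compound plus 15 nM Sfp-PPTase, 15 min, room temperature. Step 2, add rhodamine-CoA (5 uM) and BHQ-2-YbbR (12.5 uM). Step 3, read 525/598 nm fluorescence at 0 and 30 min.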
* marks the source's active call; other numbers are inactive results; ? = inconclusive; . = not tested or not shown; [ ] = dose if it differs, or a comment. Sampled rows, rich in hits. Any-hit rate of the full collection: about 4.2%. Calls come from the whole dose curve; as a rule, active = well fitted curve in the direction sought with a large enough effect; inconclusive = small, poorly fitted or top-dose-only effect, or another doubt; inactive = no such curve, though single readings can be large; an effect the other way counts as inactive or inconclusive. Unless noted, % is set by controls: 0 for no effect and ±100 for the full control effect; potency is the fitted concentration of half-maximal effect.

SMILES	VDR inh	ALOX12 inh	PLK1 PBD inh	Sfp inh
O=C(CSc1nc(-c2ccccc2)nc2ccc(F)cc12)Nc1cccc(C(=O)O)c1	-5%	-2%	-26%	-7%
Cc1ccc(C)c(-n2c3nc(=O)[nH]c(=O)c-3cc3cc([N+](=O)[O-])ccc32)c1	?	?	7.5µM*	50µM*
Cc1cccc(NC(=O)CN2C(=O)S/C(=C\c3ccc(O)c([N+](=O)[O-])c3)C2=O)c1	-8%	?	-27%	-8%
Cc1ccc(NC(=O)CCC(=O)OCC(=O)c2ccc(Oc3ccc([N+](=O)[O-])cc3)cc2)cc1C	17%	?	-14%	17%
CC(C)c1ccc(NC(=O)C(c2ccc3c(c2)OCO3)N2CCCCC2)cc1 (stereo not given)	-1%	-17%	10%	13%
COc1ccc(S(=O)(=O)/N=C2/NC(=O)/C(=C\c3ccco3)S2)cc1	-6%	40µM*	-27%	-21%
COc1ccc(N2C3=C(CC4=C2CC(C)(C)CC4=O)C(=O)CC(C)(C)C3)cc1	-89%	28%	8.4µM*	18µM*
CC(C)c1ccc(S(=O)(=O)/N=C2\C=C(NS(=O)(=O)c3ccccc3)C(=O)c3ccccc32)cc1	79µM*	35µM*	24µM*	-17%
O=C(NCc1cccnc1)c1ccc(Cl)c(S(=O)(=O)N2CCCCCC2)c1	?	-6%	27µM*	-9%
CCCn1c(SCC(=O)N2CCCCC2)nnc1-c1ccccn1	.	2%	.	14%
CN1/C(=C/C(=O)c2nc(S(C)(=O)=O)ncc2Cl)C(C)(C)c2ccccc21	50µM*	.	?	-9%
O=C1OCC(CO)(CO)N=C1NNc1cc(Cl)ccc1Cl	-11%	?	-3%	?
COC(=O)c1cccc(NC(=S)N[C@@H]2C=C[C@@H](c3c(C)nn(-c4ccc(C(C)C)cc4)c3C)C2)c1	.	45µM*	.	.
O=C(CSc1ccc2c(c1)OCCO2)NCc1ccco1	3%	-32%	?	35µM*
CNC(=O)/C(=C\c1ccco1)NC(=O)c1ccco1	-13%	?	-11%	11%
CCCN1CCN(C(=O)c2oc3ccccc3c2NC(=O)c2ccccc2OCC)CC1	.	-13%	.	.
COc1ccc(CN2CCN(Cc3c[nH]c4ccccc34)CC2)cc1OC	.	1.1µM*	-14%	.
c1ccc(Cc2nnc3sc(-c4ccc5c(c4)OCCO5)nn23)cc1	0%	126%	-7%	?
CC1(C)CC(=O)C=C(NNC(=O)c2ccccc2)C1	-21%	20%	-9%	15%
CC1=C(C(=O)c2ccccc2)C(NC(=O)CC(C)C)(C(F)(F)F)C(=O)N1Cc1ccccc1 (stereo not given)	.	2%	.	.
O=C(CSc1ccc2ccccc2c1)c1ccc2c(c1)CCC2	.	35µM*	.	.
Cc1ccc(/C=C/C(=O)OCc2nc(N)nc(Nc3ccccc3C)n2)o1	-19%	-11%	2%	79µM*
CC1=NN(c2ccccc2)C(=O)C1C(=S)SC1CC(=O)NC1=O (stereo not given)	.	?	11µM*	.
Cc1cccc(C)c1Nc1nnc(SCC(=O)c2ccc(Br)s2)s1	?	12%	24µM*	2%
Cc1cccc2cc(CN(Cc3ccc(F)cc3)C(=O)N3CCOCC3)c3nnnn3c12	-13%	4%	24µM*	11%
SMILES	VDR inh	ALOX12 inh	PLK1 PBD inh	Sfp inh
O=C(CSc1nc2ccccc2s1)NNC(=O)Nc1ccc(Cl)c(Cl)c1	-2%	-14%	-3%	6%
O=C(O)c1ccc(N2C(=O)/C(=C/c3ccc(-c4ccc([N+](=O)[O-])cc4)o3)C=C2c2ccccc2)cc1	?	.	12µM*	50µM*
Cc1nc(NC(=O)c2ccccc2)sc1-c1csc(Nc2ccc(C(=O)O)cc2)n1	-9%	-7%	?	-23%
Clc1ccc(OCc2nn3c(C4CCCCC4)nnc3s2)cc1	?	?	21µM*	20µM*
COC(=O)Oc1ccc(/C=N/NC(=O)CSCc2ccc(Cl)cc2)cc1OC	-6%	-3%	-11%	7%
COc1ccc(-c2coc3cc4oc(=O)c(CC(=O)O)c(C)c4cc23)cc1	-3%	?	1%	-6%
O=c1c2cc(NC(=S)NCCCN3CCC(Cc4ccccc4)CC3)ccc2nc2n1CCCCC2	3%	?	8%	6%
Cc1cc(N2CCCCC2)nc2ccc(NC(=O)c3ccc(F)cc3)cc12	-7%	?	.	.
CCOC(=O)c1cccc(NC(=O)c2cnc(-c3ccc(C)cc3)nc2-c2ccncc2)c1	.	-20%	.	.
CCN1CCN(C(=O)/C=C/c2ccccc2[N+](=O)[O-])CC1	-8%	4%	-14%	15%
COc1ccc(NS(=O)(=O)c2cc(N)ccc2N2CCCCC2)cc1	-2%	4%	-7%	.
COc1ccccc1OCC(=O)Nc1cc(S(=O)(=O)N2CCOCC2)ccc1N1CCCCC1	-24%	?	24µM*	.
O=C(OCCN1C(=O)c2cccc3c(N4CCOCC4)ccc(c23)C1=O)c1ccccc1Cl	8%	?	?	5%
C=CCNC(=S)NNC(=O)c1ccc(C)c(Cl)c1	-2%	17%	-2%	?
N#Cc1ccc(-c2ccco2)nc1SCc1ccccc1	0%	3%	-4%	-9%
COc1cccc(C(=O)NC(=S)Nc2ccc(Cl)cc2C(=O)O)c1	-24%	?	?	50µM*
N#Cc1c(-c2ccccc2)cc(-c2ccccc2)nc1SCC(=O)NCC(=O)O	?	-14%	24µM*	20µM*
O=C(NC1CCSc2ccccc21)c1cc(S(=O)(=O)N2CCOCC2)ccc1F (stereo not given)	-5%	0%	5%	21%
CN(C)/C=C/C(=O)c1cnc(-c2ccccc2)s1	1%	?	3%	18%
COc1ccccc1-c1nn2c(C3COc4ccccc4O3)nnc2s1 (stereo not given)	71µM*	?	12µM*	20µM*
COCC1CCN(C(=O)c2cc(COc3ccc(OC)c4ccccc34)on2)C1 (stereo not given)	8%	-11%	-5%	.
CCNc1ncc2nc(CCc3ccccc3)c(=O)n(C[C@H]3CCCO3)c2n1	1%	7.1µM*	.	0%
Cc1ccc(C)c2c1c1ccccc1n2C	9%	-15%	2%	5%
COc1ccc(CN2CCN(C(=O)c3cccc4ccccc34)CC2)cc1Br	4%	0.56µM*	-11%	56µM*
CCOC(=O)C1CCCN(C(=O)Cn2nc(C)n3c(cc4c(OC)cccc43)c2=O)C1 (stereo not given)	-22%	-6%	27µM*	12%
SMILES	VDR inh	ALOX12 inh	PLK1 PBD inh	Sfp inh
COc1ccc(/C=N\Nc2ccccc2[N+](=O)[O-])c(C(=O)O)c1OC	-6%	-5%	-15%	12%
Cc1[nH]n(-c2ccccc2)c(=O)c1C=Nc1ccc(S(=O)(=O)Nc2nccs2)cc1	3%	-1%	24µM*	15%
C=CCC(C=C)S(=O)(=O)c1ccc(C)cc1 (stereo not given)	-2%	0%	-1%	17%
c1ccc(-c2n[nH]c(-c3ccccc3)c2-c2nc3ccccc3[nH]2)cc1	?	0%	27µM*	14%
COc1ccc(CCNC(=O)CC2Sc3ccccc3NC2=O)cc1OC (stereo not given)	.	4%	.	.
O=C(Nc1ccc(F)c(Cl)c1)Nc1cnccn1	6%	-4%	-12%	6%
Cc1ccnc(SCC(=O)c2ccc([N+](=O)[O-])cc2)n1	-29%	?	-18%	45µM*
C/C(CC(=O)Nc1cc(Cl)ccc1Cl)=N\NC(N)=S	-14%	?	-9%	35µM*
O=C(NCc1c[nH]c2ncccc12)c1ccc2c(c1)OCO2	.	16%[176 µM]	.	.
